Source: PubChem BioAssay AID504332 (National Center for Advancing Translational Sciences (NCATS), 2011)
In all, about 350,000 compounds went through this assay and about 31,000 (8.9%) were called active. Another 15% or so got no clear call; they are omitted. The call rests on the fitted dose curve; in most records, active means well fitted inhibition curve with a large enough effect; inconclusive means small, poorly fitted or top-dose-only effect; inactive means no such curve, though single readings can be large or run the other way. The entries come from a sample that favours actives as a whole. Where a call stands in place of a potency, no number is given.

The compounds below were run against Histone-lysine N-methyltransferase EHMT2 (Homo sapiens) (UniProt Q96KQ7) (assay: qHTS Assay for Inhibitors of Histone Lysine Methyltransferase G9a). Conditions: G9a H3K9 monomethylation, AlphaScreen, 2 h; series mostly up to 59 µM.
Procedure, shortened: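 G9a (20 nM) was preincubated 15 min with compound, then reacted 2 h at room temperature with 500 nM biotin-H3K9 peptide and 20 µM SAM. Monomethyl-H3K9 detected by AlphaScreen using anti-H3K9me1 antibody.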
Further: nearly all actives have a fitted effect of over 75% in size.
Potency means the concentration at half of the fitted maximal effect.

Histone-lysine N-methyltransferase EHMT2 (Homo sapiens), sequence (Q96KQ7 913-1193 limits assumed): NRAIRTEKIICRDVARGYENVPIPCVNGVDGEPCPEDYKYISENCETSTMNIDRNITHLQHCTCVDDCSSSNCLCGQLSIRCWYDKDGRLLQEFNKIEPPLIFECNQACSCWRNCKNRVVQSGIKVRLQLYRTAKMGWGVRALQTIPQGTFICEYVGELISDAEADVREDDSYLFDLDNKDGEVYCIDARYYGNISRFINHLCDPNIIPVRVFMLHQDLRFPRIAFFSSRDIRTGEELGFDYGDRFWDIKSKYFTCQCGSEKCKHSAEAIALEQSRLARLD

Row | Structure (SMILES) | activity, negative = inhibition | Potency
1 | CC1CN(CCOc2ccccc2[N+](=O)[O-])CC(C)O1 (stereo not drawn) | – | 10 µM (active)
2 | COc1ccc(C(=O)C2CCCN(S(=O)(=O)c3cccc(C)c3)C2)c(C)c1 (stereo not drawn) | – | inactive
3 | CCOc1cc(-c2cc(-c3ccc(NC(C)=O)cc3)nc(N)c2C#N)ccc1O | – | inactive
4 | COc1ccc(CNCCCO)cc1OC | – | inactive
5 | O=C(c1cn(-c2ccccc2)nc1-c1cc2ccccc2oc1=O)N1CCOCC1 | – | inactive
6 | C1=C(N2CCOCC2)/C(=C/c2nc3ccccc3[nH]2)CC1 | – | 20 µM (active)
7 | CCc1ccccc1NC(=O)CSc1nc(C)c(C(=O)Nc2ccccc2)c(-c2ccc(Cl)cc2)c1C#N | – | inactive
8 | COc1ccc(-c2cn3nc(N4CCCC(C(=O)NCCCOC(C)C)C4)sc3n2)cc1 (stereo not drawn) | – | inactive
9 | COc1ccc(N2CC(C(=O)NCCS(=O)(=O)N3CCN(c4ccccc4)CC3)CC2=O)cc1 (stereo not drawn) | – | inactive
10 | COc1ccc(-c2nc3sc(CCNC(=O)C(C)(C)C)c(C)n3n2)cc1 | – | inactive
11 | O=C(CN1CCOCC1)Nc1cc(Cl)ccc1Cl | – | inactive
12 | Cc1ccc(N2C(=O)CC(NCc3ccc4c(c3)OCO4)C2=O)cc1Cl (stereo not drawn) | – | 39.8 µM (active)
13 | Cc1ccc(C)c(N2CCN(Cc3nnc(-c4ccccc4)o3)CC2)c1 | – | inactive
14 | Cc1ccc(CNS(=O)(=O)c2ccc(C(=O)N(C)C)s2)cc1 | – | inactive
15 | Cc1ccc(Nc2cc(C)nc3c(C)ccc([N+](=O)[O-])c23)cc1 | – | 11.2 µM (active)
16 | COc1ccc(NC(C)=O)cc1NC(=O)CN1CCN(c2ccc(F)cc2)CC1 | – | inactive
17 | O=C(c1cc2cc(F)ccc2[nH]1)N1CCN(c2ccc(F)cc2)CC1 | -8.91% [at 102 µM] (inactive) | –
18 | COc1ccc(OC)c(-c2nc(C(N)=O)c3c(n2)n(-c2ccc4c(c2)OCO4)c(=O)n3C)c1 | – | inactive
19 | Cc1ccc(OCCNC(=O)CCNS(=O)(=O)c2ccc(Br)cc2)cc1 | – | inactive
20 | Cn1ccsc1=NC(=O)c1cc(S(=O)(=O)N2CCOCC2)ccc1Cl | 2.99% [at 102 µM] (inactive) | –
21 | Cc1ccc(-c2csc(NC(=O)c3cnccn3)n2)cc1C | – | inactive
22 | COc1ccc(OC)c(CNC(=O)CN2C(=O)CCn3nc(-c4cn(C)c5ccccc45)cc32)c1 | – | inactive
23 | O=C(c1ccccc1F)N1CCN(S(=O)(=O)c2ccc(Br)cc2)CC1 | 27% [at 102 µM] (inactive) | –
24 | COc1ccc(OC)c(CCNC(=O)CCn2ccc3cc(S(=O)(=O)N4CCCC4)ccc32)c1 | – | inactive
25 | O=C1CCCC(O)=C1C=NCCc1ccccc1 | – | inactive
26 | O=[N+]([O-])/C=C/c1ccc2c(ccn2Cc2ccccc2)c1 | – | 31.6 µM (active)
27 | C=CCn1c(COc2cccc3cccnc23)nnc1SCC(=O)OC | – | inactive
28 | CCc1ccccc1NC(=O)c1sc2nc3c(cc2c1N)CN(Cc1ccccc1)CC3 | – | inactive
